We go through 8 molecules from the supplement of paper PMC5662767.

The experiment concerns Drosophila S2 cl14 SmoIP sensor cells. The experiment can be described thus: normalized SmoIP GFP fluorescence (untreated unstimulated = 0%, untreated Hh-stimulated = 100%); higher = more Smo activation sensor fluorescence. The settings on record: compound concentration: 2 uM, 24 h.
Setting [1] is: stimulation: Hh conditioned medium (+Hh).
[2] abbreviates: stimulation: mock conditioned medium (-Hh).

Structures can show the parent of a compound that is named as a salt.
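Further: flow cytometry read-out as median GFP intensity of gated cells, compounds added 30 min before Hh-conditioned or mock medium, mock-treated cells serving as unstimulated baseline.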

Take `CNCC(=O)c1ccc(O)c(O)c1` [adrenalone-hcl]: the “normalized SmoIP GFP fluorescence” value under setting [1] stood at 106% and the “normalized SmoIP GFP fluorescence” value under setting [2] is -3.39%.
Regarding `COC(=O)C1=CCCN(C)C1` [arecoline], the “normalized SmoIP GFP fluorescence” value runs as follows: under setting [1], 130%; under setting [2], -12.4%.
As to `C[C@H]1CCC/C=C/[C@@H]2C[C@H](O)C[C@H]2[C@H](O)/C=C/C(=O)O1` [brefeldin-a], the “normalized SmoIP GFP fluorescence” value under setting [1] stood at 101% and the “normalized SmoIP GFP fluorescence” value under setting [2] was -4.58%.
Take `CN1CCN(c2nc3ccccc3nc2Cl)CC1`: the “normalized SmoIP GFP fluorescence” value was 105% under setting [1] and -1.34% under setting [2].
Turning to `Cc1cccc([C@H](C)c2c[nH]cn2)c1C` [dexmedetomidine], the “normalized SmoIP GFP fluorescence” value is 108% under setting [1] and -2.59% under setting [2].
The corresponding values for `C[C@]12CCC(=O)C(O)=C1CC[C@@H]1[C@@H]2CC[C@]2(C)C(=O)CC[C@@H]12` [Formestane] are 93.9% and -2.2%.
In the case of `CCN1CCN(C(=O)Cc2ccc(Nc3ncc(F)c(Nc4ccc(C(=O)Nc5ccccc5Cl)cc4)n3)cc2)CC1` [Aurora-A-Inhibitor-I], the “normalized SmoIP GFP fluorescence” value reads like this: under setting [1], 151%; under setting [2], 2.11%.
As to `Cc1sc2c(c1C)C(c1ccc(Cl)cc1)=N[C@@H](CC(=O)Nc1ccc(O)cc1)c1nnc(C)n1-2`, the “normalized SmoIP GFP fluorescence” value was 102% under setting [1] and -1.34% under setting [2].
